Experimental findings from PubChem BioAssay (Tox21) are described below.

Inconclusive results are not listed. Active and inactive are the calls of the source. Calls follow the shape of the dose curve; as a rule, active = well fitted inhibition curve with a large enough effect in the signal ratio in the repeat runs; inconclusive = weak or mixed curves, or effect the other way; inactive = flat fitted curve, though single readings scatter; the % refers to the signal ratio.
% is scaled to controls: 0 for no effect and ±100 for the full control effect; potency is read from the fitted curve at half-maximal effect.

The assay can be described thus: qHTS assay for small molecule disruptors of the mitochondrial membrane potential (AID 720635). Conditions: HepG2 mitochondrial membrane potential, Mito-MPS dye ratio; series mostly up to 83.2 µM; ratio activity, negative = MMP loss: at the top concentration. An excerpt: U.S. Tox21 Program National Center for Advancing Translational Sciences [NCATS] NIH Chemical Genomics Center [NCGC] U.S. Environmental Protection Agency [EPA] National Institutes of Environmental Health Sciences [NIEHS] National Toxicology Program [NTP] U.S. Food and Drug Administration [FDA] Tox21 Assay Overview: Mitochondrial membrane potential (MMP), one of the parameters for mitochondrial function, is generated by mitochondrial electron transport chain that creates an electrochemical gradient by a series of redox reactions. This gradient drives the synthesis of ATP, a crucial molecule for various cellular processes. Measuring MMP in living cells is commonly used to assess the effect of chemicals on mitochondrial function. […] The dye accumulates in the mitochondria of healthy cells as aggregates, with red fluorescence. The mitochondrial potential collapses and the dye can no longer accumulate in the mitochondria and remains in the cytoplasm in monomers, with green fluorescence.
Tox21 Assay Protocol Summary: 2,000 HepG2 cells in 5 uL/well were dispensed into black, clear-bottom 1536-well plates using a Multidrop Combi (Thermo Scientific) dispenser. The assay plates were incubated overnight at 37C to allow cells to attach to the wells, followed by the transfer of 23 nL compound or DMSO vehicle by a pin tool (Kalypsys). The plates were incubated for 1 hr at 37C and 5% CO2, followed by the addition of 5 uL of 2X Mito-MPS dye (BD Biosciences) into each well using Flying Reagent Dispenser (Aurora Discovery) and then following 30 min incubation at 37C. Fluorescence intensity (490nm excitation and 535nm emission for monomers; and 540nm excitation and 590nm emissions for aggregates) was measured using an Envision plate reader.
(Quantitative high-throughput screening tests each substance at several concentrations.)
`CC(C)(C)S`: the “ratio activity, negative = MMP loss” value was 7.75% [at 95.3 µM] (inactive). The same measure, in the same setting: as for `CC(C)c1ccc(C(=O)N=C(N)N)cc1S(C)(=O)=O`, the figure is -11.6% (inactive). Still for that read-out and setting: the figure for `O=NN(CCCl)C(=O)NCCCl` is -11.6% (inactive); for `CC1CCc2nccnc21` (stereo not given) it is -6.51% (inactive); for `CCCCCCCC(=O)OCCCCCC` it is 17.5% (inactive).

As to `CCCCCc1ccco1`, the Potency was 44.7 µM (active). As to `CN=C(N)NC(=O)Nc1c(C)cccc1C`, the “ratio activity, negative = MMP loss” value is 1.92% (inactive). Still for that read-out and setting: the figure for `CCCCC(CC)COS(=O)(=O)O` (stereo not given) is -2.95% (inactive). For the compound `COc1ccc(-c2cc(=S)ss2)cc1`, the Potency is 2.11 µM (active). In the case of `COc1ccc(C2C(=O)c3ccccc3C2=O)cc1`, the “ratio activity, negative = MMP loss” value is -8.85% (inactive).

Take `CCCCCCOC(=O)CCCCC`: the “ratio activity, negative = MMP loss” value was 5.85% (inactive). Regarding `O=C1OC[C@H](Cc2cccc(O)c2)[C@H]1Cc1cccc(O)c1`, the Potency was 8.24 µM (active). Regarding `CCO[Si](C)(CCCOCC1CO1)OCC` (stereo not given), the “ratio activity, negative = MMP loss” value was 10.8% (inactive). Still for that read-out and setting: as for `BrC(Br)C(Br)Br`, the figure is 9.75% (inactive). For `Nc1ccn([C@H]2CS[C@@H](CO)O2)c(=O)n1`, the Potency entry is “inactive”. For `COC(=O)c1sccc1S(N)(=O)=O`, the “ratio activity, negative = MMP loss” value was 13.9% (inactive).

On to `O=C(NS(=O)(=O)/C=C/c1ccccc1)c1ccc(F)cc1Cl`, for which the Potency is 68.6 µM (active).

For the compound `CC[C@H]1OC(=O)[C@H](C)[C@@H](O[C@H]2C[C@@](C)(OC)[C@@H](O)[C@H](C)O2)[C@H](C)[C@@H](O[C@@H]2O[C@H](C)C[C@H](N(C)C)[C@H]2O)[C@](C)(O)C[C@@H](C)/C(=N\OCOCCOC)[C@H](C)[C@@H](O)[C@]1(C)O`, the “ratio activity, negative = MMP loss” value was 8.76% (inactive).

Turning to `CC(C)OC(=O)c1ccccc1C(=O)OC(C)C`, the “ratio activity, negative = MMP loss” value was -20% (inactive). With `Nc1ccc(S(=O)(=O)NCc2ccccc2)cc1`, the “ratio activity, negative = MMP loss” value was -10.9% (inactive). Consider `COC(CC(C)CCCC(C)(C)O)OC` (stereo not given), for which the “ratio activity, negative = MMP loss” value was -15.2% (inactive). `CC(C)C(=O)OCCOc1ccccc1`: the “ratio activity, negative = MMP loss” value is 15% (inactive). With `O=C(O)c1cccc(Oc2ccccc2)c1`, the “ratio activity, negative = MMP loss” value is 5.03% (inactive).

Take `CC(C)(O)c1coc(S(=O)(=O)NC(=O)Nc2c3c(cc4c2CCC4)CCC3)c1`: the “ratio activity, negative = MMP loss” value was -18.5% (inactive).

As for `CCCCCCCCCCCCCCCCCC(=O)OCC(CC)CCCC` (stereo not given), the “ratio activity, negative = MMP loss” value is -3.75% (inactive). On to `COc1ccc(/C=C/C(=O)c2ccc(OC)cc2OC)cc1`, for which the Potency was 13.3 µM (active). On to `Cc1ccc(S(=O)(=O)NC(=O)NC2CCCCC2)cc1`, for which the “ratio activity, negative = MMP loss” value is 8.92% (inactive). On the same count and under the same terms, as for `C=C(C)C(=O)OCCC(F)(F)C(F)(F)C(F)(F)C(F)(F)C(F)(F)C(F)(F)F`, the figure is 26.2% (inactive); as for `O=S(=O)(Cl)c1c(Cl)cccc1Cl`, 2.53% (inactive). Regarding `Cc1cccc(C)c1NC(=O)c1cc(S(N)(=O)=O)c(Cl)cc1O`, the “ratio activity, negative = MMP loss” value is 16.6% (inactive). The same measure, in the same setting: the figure for `CC(=O)OCC1=C(C(=O)O)N2C(=O)[C@@H](NC(=O)CSc3ccncc3)[C@H]2SC1` is -24.5% (inactive). Turning to `Nc1ccc(N=Nc2ccc(N)cc2)cc1`, the Potency is 6.85 µM (active). Turning to `O=C1OC(=O)c2c(Br)c(Br)c(Br)c(Br)c21`, the “ratio activity, negative = MMP loss” value was 21.5% (inactive).

In the case of `O=c1[nH]c2cc(C(F)(F)F)c(N3CCOCC3)cc2n(CP(=O)(O)O)c1=O`, the “ratio activity, negative = MMP loss” value was 12.8% (inactive).

For the compound `CCCOC(=O)c1c(Cl)c(Cl)c(Cl)c(Cl)c1C(=O)OCCC`, the Potency is 61.1 µM (active). On the same count and under the same terms, as for `O=C(c1ccccc1)c1ccc(O)cc1`, the figure is 27.6 µM (active). Consider `C=CC(=O)O`, for which the “ratio activity, negative = MMP loss” value is -19.9% (inactive). Same read-out and setting: the figure for `CCN(CC)C(=O)N1CCN(C)CC1` is 21.7% [at 39.1 µM] (inactive). As to `c1ccc(CCCc2ccncc2)cc1`, the Potency was 10.9 µM (active). On to `CC(O)Cn1cnc2c1c(=O)n(C)c(=O)n2C` (stereo not given), for which the “ratio activity, negative = MMP loss” value is -10.5% [at 39.1 µM] (inactive).
